# Data reported in publication PMC11006913.
# Numbering of substitutions follows the chain as printed.
# Tests used:
# Experiment in all cases: PBM; 200 nM protein, PBS
# Settings in all cases: dsDNA, one strand shown
# NKX2-5 [1] = target: NKX2-5 (Homo sapiens, UniProt P52952 125-210, R139K)
# NKX2-4 [2] = target: T1, NKX2-4 (Homo sapiens, UniProt Q9H2Z4 175-261, P217L)
# T1 sequence: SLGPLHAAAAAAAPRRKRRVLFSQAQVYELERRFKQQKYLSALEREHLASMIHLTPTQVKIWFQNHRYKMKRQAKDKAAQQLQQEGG
# NKX2-4 [3] = target: T2, NKX2-4 (Homo sapiens, UniProt Q9H2Z4 175-261, T231S)
# T2 sequence: T1 sequence with L43P, T57S
# NKX2-4 [4] = target: T3, NKX2-4 (Homo sapiens, UniProt Q9H2Z4 175-261)
# T3 sequence: T1 sequence with L43P
# NKX2-6 [5] = target: T4, NKX2-6 (Homo sapiens, UniProt A6NCS4 118-204, R150C)
# T4 sequence: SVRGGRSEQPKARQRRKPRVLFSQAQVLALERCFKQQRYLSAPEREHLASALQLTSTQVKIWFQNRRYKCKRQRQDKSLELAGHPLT
# NKX2-6 [6] = target: T5, NKX2-6 (Homo sapiens, UniProt A6NCS4 118-204)
# T5 sequence: T4 sequence with C33R
# NKX2-4 [7] = target: T6, NKX2-4 (Homo sapiens, UniProt Q9H2Z4 175-261, R246Q)
# T6 sequence: T1 sequence with L43P, R72Q
# NKX2-6 [8] = target: T7, NKX2-6 (Homo sapiens, UniProt A6NCS4 118-204, F151L)
# T7 sequence: T4 sequence with C33R, F34L
# NKX3-2 [9] = target: NKX3-2 (Homo sapiens, UniProt P78367 192-278, P234S)
# Chain of NKX3-2 (Homo sapiens, UniProt P78367 192-278, P234S) (P78367 192-278 P234S): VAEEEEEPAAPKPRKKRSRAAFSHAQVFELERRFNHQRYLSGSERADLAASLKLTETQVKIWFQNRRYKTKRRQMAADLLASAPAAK
# NKX2-5 [10] = target: NKX2-5 (Homo sapiens, UniProt P52952 125-210)
# Chain of NKX2-5 (Homo sapiens, UniProt P52952 125-210) (P52952 125-210): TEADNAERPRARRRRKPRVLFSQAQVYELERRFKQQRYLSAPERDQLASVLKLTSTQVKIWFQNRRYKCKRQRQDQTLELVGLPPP
# NKX3-2 [11] = target: NKX3-2 (Homo sapiens, UniProt P78367 192-278)
# Chain of NKX3-2 (Homo sapiens, UniProt P78367 192-278) (P78367 192-278): as the sequence (P78367 192-278 P234S) above, with S43P counted along it
# Chain of NKX2-5 (Homo sapiens, UniProt P52952 125-210, R139K) (P52952 125-210 R139K): as the sequence (P52952 125-210) above, with R15K counted along it
Sequence,binding signal (NKX2-5 [1]),binding signal (NKX2-4 [2]),binding signal (NKX2-4 [3]),binding signal (NKX2-4 [4]),binding signal (NKX2-6 [5]),binding signal (NKX2-6 [6]),binding signal (NKX2-4 [7]),binding signal (NKX2-6 [8]),binding signal (NKX3-2 [9]),binding signal (NKX2-5 [10]),binding signal (NKX3-2 [11])
CAAGTGGC,"12.5 upbm affinity estimate (log intensity, higher = more binding, comparable within an allelic series)","12.4 upbm affinity estimate (log intensity, higher = more binding, comparable within an allelic series)","12.8 upbm affinity estimate (log intensity, higher = more binding, comparable within an allelic series)","12.3 upbm affinity estimate (log intensity, higher = more binding, comparable within an allelic series)","11.7 upbm affinity estimate (log intensity, higher = more binding, comparable within an allelic series)","13.4 upbm affinity estimate (log intensity, higher = more binding, comparable within an allelic series)","12.9 upbm affinity estimate (log intensity, higher = more binding, comparable within an allelic series)","10.7 upbm affinity estimate (log intensity, higher = more binding, comparable within an allelic series)","12.5 upbm affinity estimate (log intensity, higher = more binding, comparable within an allelic series)","12.4 upbm affinity estimate (log intensity, higher = more binding, comparable within an allelic series)","12.6 upbm affinity estimate (log intensity, higher = more binding, comparable within an allelic series)"
CACTTATC,"12.8 upbm affinity estimate (log intensity, higher = more binding, comparable within an allelic series)","12.7 upbm affinity estimate (log intensity, higher = more binding, comparable within an allelic series)","13 upbm affinity estimate (log intensity, higher = more binding, comparable within an allelic series)","12.5 upbm affinity estimate (log intensity, higher = more binding, comparable within an allelic series)","12.1 upbm affinity estimate (log intensity, higher = more binding, comparable within an allelic series)","13.8 upbm affinity estimate (log intensity, higher = more binding, comparable within an allelic series)","13.2 upbm affinity estimate (log intensity, higher = more binding, comparable within an allelic series)","11.2 upbm affinity estimate (log intensity, higher = more binding, comparable within an allelic series)","12.7 upbm affinity estimate (log intensity, higher = more binding, comparable within an allelic series)","12.8 upbm affinity estimate (log intensity, higher = more binding, comparable within an allelic series)","12.8 upbm affinity estimate (log intensity, higher = more binding, comparable within an allelic series)"
AGTACTTA,"12.9 upbm affinity estimate (log intensity, higher = more binding, comparable within an allelic series)","12.6 upbm affinity estimate (log intensity, higher = more binding, comparable within an allelic series)","13.1 upbm affinity estimate (log intensity, higher = more binding, comparable within an allelic series)","12.5 upbm affinity estimate (log intensity, higher = more binding, comparable within an allelic series)","12 upbm affinity estimate (log intensity, higher = more binding, comparable within an allelic series)","13.8 upbm affinity estimate (log intensity, higher = more binding, comparable within an allelic series)","13.1 upbm affinity estimate (log intensity, higher = more binding, comparable within an allelic series)","11.2 upbm affinity estimate (log intensity, higher = more binding, comparable within an allelic series)","12.6 upbm affinity estimate (log intensity, higher = more binding, comparable within an allelic series)","12.8 upbm affinity estimate (log intensity, higher = more binding, comparable within an allelic series)","12.7 upbm affinity estimate (log intensity, higher = more binding, comparable within an allelic series)"
CACTTATG,"13 upbm affinity estimate (log intensity, higher = more binding, comparable within an allelic series)","12.6 upbm affinity estimate (log intensity, higher = more binding, comparable within an allelic series)","13 upbm affinity estimate (log intensity, higher = more binding, comparable within an allelic series)","12.5 upbm affinity estimate (log intensity, higher = more binding, comparable within an allelic series)","12.2 upbm affinity estimate (log intensity, higher = more binding, comparable within an allelic series)","13.8 upbm affinity estimate (log intensity, higher = more binding, comparable within an allelic series)","13.1 upbm affinity estimate (log intensity, higher = more binding, comparable within an allelic series)","11.2 upbm affinity estimate (log intensity, higher = more binding, comparable within an allelic series)","12.8 upbm affinity estimate (log intensity, higher = more binding, comparable within an allelic series)","13 upbm affinity estimate (log intensity, higher = more binding, comparable within an allelic series)","12.9 upbm affinity estimate (log intensity, higher = more binding, comparable within an allelic series)"
ACACTTAA,"13 upbm affinity estimate (log intensity, higher = more binding, comparable within an allelic series)","12.6 upbm affinity estimate (log intensity, higher = more binding, comparable within an allelic series)","13 upbm affinity estimate (log intensity, higher = more binding, comparable within an allelic series)","12.5 upbm affinity estimate (log intensity, higher = more binding, comparable within an allelic series)","12 upbm affinity estimate (log intensity, higher = more binding, comparable within an allelic series)","13.8 upbm affinity estimate (log intensity, higher = more binding, comparable within an allelic series)","13.1 upbm affinity estimate (log intensity, higher = more binding, comparable within an allelic series)","11.5 upbm affinity estimate (log intensity, higher = more binding, comparable within an allelic series)","12.7 upbm affinity estimate (log intensity, higher = more binding, comparable within an allelic series)","12.8 upbm affinity estimate (log intensity, higher = more binding, comparable within an allelic series)","12.8 upbm affinity estimate (log intensity, higher = more binding, comparable within an allelic series)"
CCACTTAA,"13.4 upbm affinity estimate (log intensity, higher = more binding, comparable within an allelic series)","12.8 upbm affinity estimate (log intensity, higher = more binding, comparable within an allelic series)","13.2 upbm affinity estimate (log intensity, higher = more binding, comparable within an allelic series)","12.7 upbm affinity estimate (log intensity, higher = more binding, comparable within an allelic series)","12.3 upbm affinity estimate (log intensity, higher = more binding, comparable within an allelic series)","14.1 upbm affinity estimate (log intensity, higher = more binding, comparable within an allelic series)","13.3 upbm affinity estimate (log intensity, higher = more binding, comparable within an allelic series)","11.5 upbm affinity estimate (log intensity, higher = more binding, comparable within an allelic series)","13.2 upbm affinity estimate (log intensity, higher = more binding, comparable within an allelic series)","13.2 upbm affinity estimate (log intensity, higher = more binding, comparable within an allelic series)","13.3 upbm affinity estimate (log intensity, higher = more binding, comparable within an allelic series)"
GTACTTCA,"12.5 upbm affinity estimate (log intensity, higher = more binding, comparable within an allelic series)","12.7 upbm affinity estimate (log intensity, higher = more binding, comparable within an allelic series)","13.1 upbm affinity estimate (log intensity, higher = more binding, comparable within an allelic series)","12.6 upbm affinity estimate (log intensity, higher = more binding, comparable within an allelic series)","11.7 upbm affinity estimate (log intensity, higher = more binding, comparable within an allelic series)","13.4 upbm affinity estimate (log intensity, higher = more binding, comparable within an allelic series)","13.2 upbm affinity estimate (log intensity, higher = more binding, comparable within an allelic series)","10.8 upbm affinity estimate (log intensity, higher = more binding, comparable within an allelic series)",–,"12.4 upbm affinity estimate (log intensity, higher = more binding, comparable within an allelic series)",–
ATACTTGA,"12.4 upbm affinity estimate (log intensity, higher = more binding, comparable within an allelic series)","12.6 upbm affinity estimate (log intensity, higher = more binding, comparable within an allelic series)","13 upbm affinity estimate (log intensity, higher = more binding, comparable within an allelic series)","12.5 upbm affinity estimate (log intensity, higher = more binding, comparable within an allelic series)","11.6 upbm affinity estimate (log intensity, higher = more binding, comparable within an allelic series)","13.5 upbm affinity estimate (log intensity, higher = more binding, comparable within an allelic series)","13.2 upbm affinity estimate (log intensity, higher = more binding, comparable within an allelic series)","10.7 upbm affinity estimate (log intensity, higher = more binding, comparable within an allelic series)",–,"12.3 upbm affinity estimate (log intensity, higher = more binding, comparable within an allelic series)",–
CCACTTAG,"13.1 upbm affinity estimate (log intensity, higher = more binding, comparable within an allelic series)","12.7 upbm affinity estimate (log intensity, higher = more binding, comparable within an allelic series)","13 upbm affinity estimate (log intensity, higher = more binding, comparable within an allelic series)","12.6 upbm affinity estimate (log intensity, higher = more binding, comparable within an allelic series)","12.2 upbm affinity estimate (log intensity, higher = more binding, comparable within an allelic series)","14 upbm affinity estimate (log intensity, higher = more binding, comparable within an allelic series)","13.1 upbm affinity estimate (log intensity, higher = more binding, comparable within an allelic series)","11.1 upbm affinity estimate (log intensity, higher = more binding, comparable within an allelic series)","13.4 upbm affinity estimate (log intensity, higher = more binding, comparable within an allelic series)","13.1 upbm affinity estimate (log intensity, higher = more binding, comparable within an allelic series)","13.5 upbm affinity estimate (log intensity, higher = more binding, comparable within an allelic series)"
AAGCACTT,"12.7 upbm affinity estimate (log intensity, higher = more binding, comparable within an allelic series)","12.6 upbm affinity estimate (log intensity, higher = more binding, comparable within an allelic series)","12.9 upbm affinity estimate (log intensity, higher = more binding, comparable within an allelic series)","12.4 upbm affinity estimate (log intensity, higher = more binding, comparable within an allelic series)","11.8 upbm affinity estimate (log intensity, higher = more binding, comparable within an allelic series)","13.5 upbm affinity estimate (log intensity, higher = more binding, comparable within an allelic series)","13.1 upbm affinity estimate (log intensity, higher = more binding, comparable within an allelic series)","11 upbm affinity estimate (log intensity, higher = more binding, comparable within an allelic series)","12.5 upbm affinity estimate (log intensity, higher = more binding, comparable within an allelic series)","12.5 upbm affinity estimate (log intensity, higher = more binding, comparable within an allelic series)","12.6 upbm affinity estimate (log intensity, higher = more binding, comparable within an allelic series)"
AACACTTA,"12.7 upbm affinity estimate (log intensity, higher = more binding, comparable within an allelic series)","12.5 upbm affinity estimate (log intensity, higher = more binding, comparable within an allelic series)","12.8 upbm affinity estimate (log intensity, higher = more binding, comparable within an allelic series)","12.4 upbm affinity estimate (log intensity, higher = more binding, comparable within an allelic series)","11.8 upbm affinity estimate (log intensity, higher = more binding, comparable within an allelic series)","13.6 upbm affinity estimate (log intensity, higher = more binding, comparable within an allelic series)","12.9 upbm affinity estimate (log intensity, higher = more binding, comparable within an allelic series)","11.3 upbm affinity estimate (log intensity, higher = more binding, comparable within an allelic series)","12.7 upbm affinity estimate (log intensity, higher = more binding, comparable within an allelic series)","12.6 upbm affinity estimate (log intensity, higher = more binding, comparable within an allelic series)","12.7 upbm affinity estimate (log intensity, higher = more binding, comparable within an allelic series)"
AGTACTTG,"12.5 upbm affinity estimate (log intensity, higher = more binding, comparable within an allelic series)","12.5 upbm affinity estimate (log intensity, higher = more binding, comparable within an allelic series)","12.9 upbm affinity estimate (log intensity, higher = more binding, comparable within an allelic series)","12.4 upbm affinity estimate (log intensity, higher = more binding, comparable within an allelic series)","11.6 upbm affinity estimate (log intensity, higher = more binding, comparable within an allelic series)","13.5 upbm affinity estimate (log intensity, higher = more binding, comparable within an allelic series)","13 upbm affinity estimate (log intensity, higher = more binding, comparable within an allelic series)","10.8 upbm affinity estimate (log intensity, higher = more binding, comparable within an allelic series)",–,"12.3 upbm affinity estimate (log intensity, higher = more binding, comparable within an allelic series)",–
